# PubChem BioAssay (NCATS)
# Where “and” joins values, the source holds several entries; their conditions need not be identical. Identical values can stand only once. Records with an inconclusive call do not appear. A call without a number means that no potency is given here. The source holds several records for some structures; these can differ, active in one and inactive in another. Calls of active or inactive are those of the source. Unless noted, calls follow the shape of the dose curve; as a rule, active = well fitted curve in the direction sought with a large enough effect; inconclusive = small, poorly fitted or top-dose-only effect, or another doubt; inactive = no such curve, though single readings can be large; an effect the other way counts as inactive or inconclusive.
# Tests used:
# [1] = biological target: Voltage-gated inwardly rectifying potassium channel KCNH2 (Homo sapiens) (UniProt Q12809); assay: qHTS Assay for Small Molecule Inhibitors of the Human hERG Channel Activity (AID 588834);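 also: lower thallium flux fluorescence means stronger hERG block; nearly all actives have a fitted effect of over 50% in size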; also: potency is read from the fitted curve at half-maximal effect
# Sequence of Voltage-gated inwardly rectifying potassium channel KCNH2 (Homo sapiens) (Q12809 whole entry, looked up): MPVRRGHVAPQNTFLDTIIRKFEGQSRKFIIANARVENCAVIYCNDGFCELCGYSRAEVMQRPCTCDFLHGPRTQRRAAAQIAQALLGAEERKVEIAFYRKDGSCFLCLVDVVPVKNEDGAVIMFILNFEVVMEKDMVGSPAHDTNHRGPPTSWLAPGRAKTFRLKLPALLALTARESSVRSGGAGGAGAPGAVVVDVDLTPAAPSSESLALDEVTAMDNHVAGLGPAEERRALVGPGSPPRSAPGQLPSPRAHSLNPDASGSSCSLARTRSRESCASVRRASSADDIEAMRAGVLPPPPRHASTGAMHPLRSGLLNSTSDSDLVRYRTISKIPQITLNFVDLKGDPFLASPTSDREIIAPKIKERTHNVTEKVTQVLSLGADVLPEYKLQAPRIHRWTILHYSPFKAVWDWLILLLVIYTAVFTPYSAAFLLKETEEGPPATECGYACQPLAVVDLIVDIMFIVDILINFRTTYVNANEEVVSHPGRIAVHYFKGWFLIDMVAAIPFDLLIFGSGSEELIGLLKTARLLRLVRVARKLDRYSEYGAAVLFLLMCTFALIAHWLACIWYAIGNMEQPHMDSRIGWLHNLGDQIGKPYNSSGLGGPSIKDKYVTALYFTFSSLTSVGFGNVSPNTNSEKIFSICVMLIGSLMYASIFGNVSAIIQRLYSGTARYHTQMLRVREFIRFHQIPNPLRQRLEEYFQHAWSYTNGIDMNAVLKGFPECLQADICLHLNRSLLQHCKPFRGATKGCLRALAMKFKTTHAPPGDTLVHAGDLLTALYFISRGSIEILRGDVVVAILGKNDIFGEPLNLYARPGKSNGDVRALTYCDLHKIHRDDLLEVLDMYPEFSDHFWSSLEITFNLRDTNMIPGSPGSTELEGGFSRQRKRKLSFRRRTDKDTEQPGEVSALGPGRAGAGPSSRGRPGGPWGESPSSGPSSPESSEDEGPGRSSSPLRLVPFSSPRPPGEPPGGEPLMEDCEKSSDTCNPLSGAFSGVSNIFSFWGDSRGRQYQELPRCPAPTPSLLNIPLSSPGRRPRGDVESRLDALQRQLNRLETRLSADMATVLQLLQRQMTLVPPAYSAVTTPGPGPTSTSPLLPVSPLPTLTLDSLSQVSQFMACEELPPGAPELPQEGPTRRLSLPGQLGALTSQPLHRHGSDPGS
# Method in brief: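 Blockade is seen as reduced FluxOR thallium-flux fluorescence in U2OS cells expressing hERG from a BacMam construct, in Opti-MEM with 2% FCS. Concentration-response data fitted to the Hill equation for AC50.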
# [2] = biological target: Luciferin 4-monooxygenase (Photinus pyralis) (UniProt P08659); assay: Biochemical firefly luciferase enzyme assay for NPC (AID 624030); also: nearly all actives have a fitted effect of over 70% in size; also: potency is read from the fitted curve at half-maximal effect
# Sequence of Luciferin 4-monooxygenase (Photinus pyralis) (P08659 whole entry, looked up): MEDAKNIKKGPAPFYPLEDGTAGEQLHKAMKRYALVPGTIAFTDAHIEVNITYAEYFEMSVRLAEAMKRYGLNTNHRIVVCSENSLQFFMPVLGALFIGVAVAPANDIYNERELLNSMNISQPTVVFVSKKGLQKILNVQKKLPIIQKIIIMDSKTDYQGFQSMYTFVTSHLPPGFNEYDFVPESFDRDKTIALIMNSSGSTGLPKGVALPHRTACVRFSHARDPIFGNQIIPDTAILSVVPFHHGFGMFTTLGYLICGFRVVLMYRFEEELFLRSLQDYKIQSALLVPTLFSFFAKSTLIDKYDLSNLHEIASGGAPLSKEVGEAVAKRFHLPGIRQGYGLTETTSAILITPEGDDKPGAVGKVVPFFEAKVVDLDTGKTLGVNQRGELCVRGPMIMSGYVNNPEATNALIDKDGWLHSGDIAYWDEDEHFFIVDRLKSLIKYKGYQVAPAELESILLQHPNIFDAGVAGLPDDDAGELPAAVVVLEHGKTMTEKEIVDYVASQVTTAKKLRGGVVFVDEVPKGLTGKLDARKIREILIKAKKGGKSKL
# Method in brief: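 Counter-screen for direct inhibition of the luciferase enzyme by approved-drug library compounds, run at 10 nM enzyme in 50 mM Tris acetate (final). Luminescence was read within 5 min of enzyme-buffer addition and normalized to PTC124 versus DMSO (0%).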
# [3] = S16 Schwann cell viability assay (CellTiter-Glo assay) (AID 624031); also: nearly all actives have a fitted effect of over 70% in size; also: potency is read from the fitted curve at half-maximal effect
# Method in brief: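 Rat S16 Schwann cells without reporter constructs received compound or DMSO for 24 h at 37 °C under 5% CO2. Cellular ATP was then quantified by CellTiter-Glo luminescence, with vehicle wells defined as 0% activity and cell-free wells as reference.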
# [4] = S16 Schwann cell PMP22 intronic element firefly luciferase assay (AID 624032); also: nearly all actives have a fitted effect of over 30% in size; also: potency is read from the fitted curve at half-maximal effect
# Method in brief: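 Rat S16 Schwann cells stably carrying a PMP22 intronic element-driven Fluc reporter were seeded overnight, then exposed to compounds for 24 h at 37 °C. Luminescence was normalized to PTC124 (positive control) and DMSO (0% activity).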
# [5] = biological target: Glutaminase kidney isoform, mitochondrial (Homo sapiens) (UniProt O94925); assay: qHTS for Inhibitors of Glutaminase (GLS): LOPAC Validation (AID 624146); also: nearly all actives have a fitted effect of over 60% in size; also: potency is read from the fitted curve at half-maximal effect
# Sequence of Glutaminase kidney isoform, mitochondrial (Homo sapiens) (O94925 whole entry, looked up, canonical isoform): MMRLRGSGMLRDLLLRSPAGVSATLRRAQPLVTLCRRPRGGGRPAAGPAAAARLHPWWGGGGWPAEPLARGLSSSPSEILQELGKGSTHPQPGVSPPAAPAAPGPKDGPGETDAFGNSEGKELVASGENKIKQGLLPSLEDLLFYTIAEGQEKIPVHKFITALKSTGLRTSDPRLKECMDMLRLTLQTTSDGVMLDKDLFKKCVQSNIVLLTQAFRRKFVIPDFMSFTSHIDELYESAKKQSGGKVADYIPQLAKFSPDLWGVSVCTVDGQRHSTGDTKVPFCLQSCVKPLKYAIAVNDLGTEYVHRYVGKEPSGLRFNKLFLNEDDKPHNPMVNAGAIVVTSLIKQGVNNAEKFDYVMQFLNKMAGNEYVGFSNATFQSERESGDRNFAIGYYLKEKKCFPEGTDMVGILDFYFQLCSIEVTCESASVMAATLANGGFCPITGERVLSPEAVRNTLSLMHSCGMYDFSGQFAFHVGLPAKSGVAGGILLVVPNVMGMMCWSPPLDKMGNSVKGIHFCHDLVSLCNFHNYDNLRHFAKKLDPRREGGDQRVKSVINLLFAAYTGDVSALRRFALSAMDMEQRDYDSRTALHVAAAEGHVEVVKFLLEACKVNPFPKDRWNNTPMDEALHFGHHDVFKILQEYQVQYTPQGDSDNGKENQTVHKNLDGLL
# Method in brief: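 Glutamate formation by hKGA was monitored fluorometrically using coupled glutamate oxidase, HRP and Amplex Red. Substrate was added as 1 mM L-glutamine solution; incubation was 30 min at RT after an initial read.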
# [6] = qHTS of Trypanosoma Brucei Inhibitors: LOPAC Validation (AID 624147)
# Method in brief: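 ADP (130 uM final) triggers the TbPYK reaction after compound addition; incubation is 45 min at room temperature. Kinase-Glo Plus is then added and luminescence imaged. Normalized data are fitted to concentration-effect curves.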
# [7] = S16 Schwann cell PMP22 intronic element beta-lactamase assay (AID 624044; calls by dose curve; also: nearly all actives have a fitted effect of over 15% in size; also: potency is read from the fitted curve at half-maximal effect)
# Method in brief: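 Rat S16 Schwann cells with beta-Lac driven by a PMP22 intronic element, compound-treated 24 h at 37 °C. LiveBLAzer FRET B/G read: 460 nm normalized to potassium clavulanate vs DMSO; 535 nm FRET as viability; concentration-effect curves classified.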
Structure (SMILES),Potency [1],Potency [2],Potency [3],Potency [4],Potency [5],Potency [6],Potency [7]
C#CC1(O)CC[C@H]2[C@@H]3CCC4=CCCC[C@@H]4[C@H]3CC[C@@]21C (stereo partly specified),inactive,–,–,–,–,–,–
Clc1ccccc1-c1nc(-c2ccncc2)no1,inactive,3.61 µM (active),inactive,inactive,–,–,–
CN1CC(=O)N/C1=N/C(=O)Nc1cccc(Cl)c1,inactive,inactive,–,–,inactive,inactive,–
CC1(C)S[C@@H]2[C@H](NC(=O)[C@H](NC(=O)N3CCN(S(C)(=O)=O)C3=O)c3ccccc3)C(=O)N2[C@H]1C(=O)O,inactive,inactive,inactive,inactive,–,–,inactive
CC(C(=O)O)c1ccc2c(c1)[nH]c1ccc(Cl)cc12 (stereo unspecified),inactive,–,inactive,inactive,–,–,–
CN(C)c1ccc(C(=C2C=CC(=[N+](C)C)C=C2)c2ccccc2)cc1,7.08 µM (active),–,–,inactive,–,–,3.98 µM (active)
C=CC(N)CCC(=O)O (stereo unspecified),inactive,inactive,inactive,inactive,inactive,inactive,inactive
CCOc1ccc2nc(S(N)(=O)=O)sc2c1,inactive,–,inactive,inactive,–,–,–
O=C(O)/C=C/C(O)c1ccc(Cl)cc1 (stereo unspecified),inactive,inactive,inactive,inactive,inactive,inactive,inactive
Nc1c(CC(=O)O)cccc1C(=O)c1ccc(Br)cc1,inactive,–,inactive,inactive,–,–,–
CCCSc1ccc2nc(NC(=O)OC)[nH]c2c1,inactive,–,inactive,–,–,–,–
N=c1ccn2c(n1)O[C@H]1[C@H](O)[C@@H](CO)O[C@H]12,inactive,inactive,inactive,14.4 µM (active),–,inactive,14.1 µM (active)
Cc1cc(O)c2ccccc2c1O,inactive,inactive,12.8 µM (active),25.6 µM (active),–,–,inactive
COc1ccc(-c2cc(=S)ss2)cc1,inactive,–,inactive,inactive,–,–,–
Cc1nc2ccccc2n1Cc1ccc(Cl)cc1,inactive,–,–,inactive,–,–,–
COc1cc(/C=C/C(=O)N2CCN(CC(=O)N3CCCC3)CC2)cc(OC)c1OC,inactive,inactive,inactive,inactive,–,–,inactive
CCCCCCCCCCCC(=O)[O][Sn]([CH2]CCC)([CH2]CCC)[O]C(=O)CCCCCCCCCCC,inactive,–,inactive,9.07 µM (active),–,–,inactive
CC(=O)[C@]1(O)Cc2c(O)c3c(c(O)c2[C@@H](O[C@H]2C[C@H](N)[C@H](O)[C@H](C)O2)C1)C(=O)c1c(O)cccc1C3=O,inactive,–,inactive,–,–,–,0.398 µM (active)
CCCC(=O)OC[C@@H](OC(=O)CCC)[C@@H](OC(=O)CCC)[C@H](Cn1c2nc(=O)[nH]c(=O)c-2nc2cc(C)c(C)cc21)OC(=O)CCC,10 µM (active),inactive,–,14.4 µM (active),–,–,–
NCCCCC(=O)O,inactive,–,–,–,inactive,inactive,–
c1ccc2sc(SN3CCOCC3)nc2c1,inactive,–,inactive,inactive,–,–,–
CN1[C@@H](CC(=O)c2ccccc2)CCC[C@H]1C[C@H](O)c1ccccc1,1.41 µM (active),inactive,inactive,inactive,–,inactive,inactive
C=CCN1C(=O)C(CC(C)C)NC1=S (stereo unspecified),inactive,inactive,inactive,inactive,–,–,inactive
O=c1[nH]c2ccccc2n1CCCN1CCN(C(c2ccccc2)c2ccccc2)CC1,3.55 µM (active),inactive,–,8.09 µM (active),–,–,–
CC1(C)CCC=[N+]1[O-],inactive,–,–,–,inactive,inactive,–

Structure (SMILES),Potency [1],Potency [2],Potency [3],Potency [4],Potency [5],Potency [6],Potency [7]
CN1CCN(c2cc3c(nn2)Oc2ccccc2N3C)CC1,inactive,–,inactive,–,–,–,–
O=C(Nc1ccc(C(=O)O)c(O)c1)c1ccccc1,inactive,–,inactive,inactive,–,–,inactive
C=C(Nc1ccc(OCC)cc1)Nc1ccc(OCC)cc1,14.1 µM (active),inactive,inactive,inactive,–,–,inactive
OCC1O[C@H](O)C(Cl)C(O)C1O (stereo partly specified),inactive,–,–,–,inactive,inactive,–
CC(C)Cc1ccc([C@H](C)C(=O)O)cc1,inactive,inactive,–,–,inactive,inactive,–
CCCCCCOc1ccccc1C(N)=O,inactive,inactive,inactive,inactive,–,–,inactive
Cc1ccc(C(=O)c2ccc(CC(=O)O)n2C)cc1,inactive,–,inactive,inactive,–,–,–
Cc1c(Nc2ncccc2C(=O)O)cccc1C(F)(F)F,inactive,–,inactive,inactive,–,–,–
N.N.O=C(O)C1(C(=O)O)CCC1.[Pt],inactive,inactive,–,–,inactive,–,–
Cc1ccccc1CNc1ncnc2c1ncn2C1OC(CO)C(O)C1O (stereo unspecified),inactive,inactive,inactive,inactive,inactive,inactive,inactive
COc1ccc(/C=C/C(=O)Nc2ccccc2C(=O)O)cc1OC,inactive,0.181 µM (active),inactive,inactive,inactive,inactive,inactive
COc1ccccc1CNCCCCCCNCCCCCCCCNCCCCCCNCc1ccccc1OC,inactive,–,–,–,inactive,inactive,–
O=C(O)c1cc(=O)c2c(Cl)cc(Cl)cc2[nH]1,inactive,–,–,–,inactive,inactive,–
Cn1cc(C2=C(c3ccc(Cl)cc3Cl)C(=O)NC2=O)c2ccccc21,2.51 µM (active),–,–,–,inactive,inactive,–
Brc1c(Br)c(Br)c2n[nH]nc2c1Br,inactive,–,–,–,inactive,inactive,–
O=C(O)c1cc([N+](=O)[O-])ccc1NCCCc1ccccc1,inactive,–,–,–,inactive,inactive,–
O=Nc1ccc2oc(=O)ccc2c1,inactive,–,–,–,10 µM (active),inactive,–
O=C(O)CNC(=O)C(CS)Cc1ccccc1 (stereo unspecified),inactive,–,–,–,inactive,inactive,–
N#C/C(=C\c1ccc(O)c(O)c1)C(=O)NCc1ccccc1,12.6 µM (active),–,–,–,0.562 µM (active),inactive,–
O=C1O/C(=C/Br)CCC1c1cccc2ccccc12 (stereo unspecified),5.62 µM (active),–,–,–,inactive,inactive,–
C[N+](C)(CCCCCC[N+](C)(C)CCCN1C(=O)c2cccc3cccc(c23)C1=O)CCCN1C(=O)c2cccc3cccc(c23)C1=O,inactive,–,–,–,inactive,inactive,–
O=c1[nH]c2cc(C(F)(F)F)ccc2n1-c1cc(C(F)(F)F)ccc1O,inactive,–,–,–,inactive,inactive,–
CCCCCCCCCCCCCCCCCCNC(=O)OCC(COP(=O)([O-])OCC[n+]1ccsc1)OC (stereo unspecified),inactive,–,–,–,inactive,inactive,–
CCCn1c(=O)c2[nH]c(-c3ccc(OCC(=O)NCCN)cc3)nc2n(CCC)c1=O,inactive,–,–,–,inactive,inactive,–
Cc1cc(NC(=O)Nc2ccc3c(ccn3C)c2)sn1,inactive,–,–,–,inactive,inactive,–
Cc1ccc(C(=O)O[C@H](C(=O)O)[C@@H](OC(=O)c2ccc(C)cc2)C(=O)O)cc1 (tested in a mixture with another compound),inactive,–,–,–,inactive,inactive,–
